# Inconclusive results are not listed. Entries that show only a call come without a potency. Active and inactive are the calls of the source. The call rests on the fitted dose curve; in most records, active means well fitted inhibition curve with a large enough effect in the repeat runs; inconclusive means weak or mixed curves; inactive means no such curve, though single readings can be large or run the other way.
# Molecular target: Estrogen receptor (Homo sapiens) (UniProt P03372)
# Assay: qHTS assay to identify small molecule antagonists of the estrogen receptor alpha (ER-alpha) signaling pathway using the BG1 cell line in the presence of 0.1 nM 17-beta-estradiol (AID 1259244); further: nearly all actives have a fitted effect of over 50% in size
# Conditions: VM7Luc4E2 (BG1) ERE-luciferase, antagonist mode, 0.1 nM E2, 22 h; series mostly up to 92.4 µM
# Description: National Center for Advancing Translational Sciences [NCATS]
# NIH Chemical Genomics Center [NCGC]
# U.S. Environmental Protection Agency [EPA]
# National Institutes of Environmental Health Sciences [NIEHS]
# National Toxicology Program [NTP]
# U.S. Food and Drug Administration [FDA]
# Estrogen receptor (ER), a member of the nuclear hormone receptor plays an important role in development, metabolic homeostasis and reproduction. Two subtypes of ER, ER-alpha and ER-beta, have similar expression patterns with some uniqueness in both types. Endocrine disrupting chemicals (EDCs) and their interactions with steroid hormone receptors like ER causes disruption of normal endocrine function. Therefore, it is important to understand the effect of environmental chemicals in ER signaling pathway. For identifying ER antagonists, VM7Luc4E2 cell line was used to screen against Tox21 compound libraries.
# VM7Luc4E2 cell line (provided by Denison MS, University of California) endogenously express full-length ER-alpha and is stably transfected with a plasmid containing four estrogen responsive elements (ERE) upstream of a luciferase reporter gene. The current screening for identification of ER-alpha inhibitors against Tox21 compound libraries used lower concentration (0.1 nM) of 17beta-Estradiol as a stimulator.
# Tox21 Assay Protocol Summary:
# VM7Luc4E2 cells were cultured in phenol red free assay medium containing 10% charcoal stripped FBS for 5 days prior to the assay. The cells were dispensed at 4,000 cells/well in 4 uL of assay medium into white wall/solid-bottom 1536-well plates (Corning Life Sciences, Corning, NY) using a Multidrop Combi (ThermoFisher Scientific, Waltham, MA) dispenser. After the assay plates were incubated at 37C and 5% CO2 for 24 hr, 23 nL of compounds dissolved in DMSO, positive controls or DMSO only was transferred to the assay plates by a Pintool station (Kalypsys, San Diego, CA). The transfer of compounds was followed by the addition of 1 uL of 0.1 nM (final concentration) agonist (17beta-Estradiol)/assay medium using a Flying Reagent Dispenser (FRD, Aurora Discovery, San Diego, CA). The plates were incubated at 37C and 5% CO2 for 22 hr. For luciferase reporter gene assay, 4 uL of ONE-Glo reagent (Promega Corporation, Madison, WI) was added to each well using the FRD and after 30 min incubation at room temperature luminescence intensity was measured using ViewLux plate reader (PerkinElmer, Shelton, CT).
# Potency means the concentration at half of the fitted maximal effect.
# Sequence of Estrogen receptor (Homo sapiens) (P03372 whole entry, looked up): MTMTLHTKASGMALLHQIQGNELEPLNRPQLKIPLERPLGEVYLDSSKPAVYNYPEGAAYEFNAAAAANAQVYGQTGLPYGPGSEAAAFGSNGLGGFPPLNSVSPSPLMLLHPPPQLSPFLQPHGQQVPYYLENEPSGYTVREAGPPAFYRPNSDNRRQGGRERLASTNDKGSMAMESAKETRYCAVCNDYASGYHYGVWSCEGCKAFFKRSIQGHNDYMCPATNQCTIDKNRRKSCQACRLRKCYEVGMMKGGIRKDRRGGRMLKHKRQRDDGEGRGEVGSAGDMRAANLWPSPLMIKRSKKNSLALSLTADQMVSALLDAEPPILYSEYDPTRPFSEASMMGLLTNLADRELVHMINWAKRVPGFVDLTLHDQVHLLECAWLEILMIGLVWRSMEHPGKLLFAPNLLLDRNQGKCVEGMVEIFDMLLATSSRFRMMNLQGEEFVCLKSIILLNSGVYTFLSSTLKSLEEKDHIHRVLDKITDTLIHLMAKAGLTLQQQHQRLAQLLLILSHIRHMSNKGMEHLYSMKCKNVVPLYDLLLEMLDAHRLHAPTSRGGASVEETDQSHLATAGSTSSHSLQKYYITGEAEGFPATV
row,Compound,Potency
1,CCC(C)Nc1c([N+](=O)[O-])cc(C(C)(C)C)cc1[N+](=O)[O-] (stereo not given),inactive
2,c1cc[n+]2c(c1)-c1cccc[n+]1CC2,26.6 µM (active)
3,Cc1cnc2c(C(=O)O)c(Cl)ccc2c1,inactive
4,C[C@H]1[C@H](c2ccc(Cl)cc2)SC(=O)N1C(=O)NC1CCCCC1,61.1 µM (active)
5,CC(C)Br,inactive
6,CNC(=O)Oc1cc(C)cc(C(C)C)c1,inactive
7,CC(C)NCC(O)c1ccccc1Cl (stereo not given),inactive
8,O=S(=O)(O)F,inactive
9,CCCCN(CCCC)C(=S)S,inactive
10,CCN1CCC2(CC1)COc1cc3c(cc12)N(C(=O)c1ccc(-c2ccc(-c4nnc(C)o4)cc2C)cc1)CC3,50.2 µM (active)
11,CC(C)C(Br)C(=O)NC(N)=O (stereo not given),inactive
12,CN(C)c1ccc(N)cc1,29.9 µM (active)
13,CCCCCCCc1ccc(O)cc1,inactive
14,CSC(C)(C)/C=N/O,inactive
15,c1ccc(Nc2ccc(Nc3ccccc3)cc2)cc1,inactive
16,CC1(C)C(C=C(Cl)Cl)C1C(=O)OC(C#N)c1ccc(F)c(Oc2ccccc2)c1 (stereo not given),inactive
17,CNC(=O)/C=C(\C)OP(=O)(OC)OC,inactive
18,c1csc(-c2ccc(-c3cccs3)s2)c1,inactive
19,Clc1ccc(C2(Cn3cncn3)OCCO2)c(Cl)c1,inactive
20,COc1c2c(cc3c1OCO3)CCN(C)C2,inactive

row,Compound,Potency
1,CCN(CC)CCN1C(=O)CN=C(c2ccccc2F)c2cc(Cl)ccc21,inactive
2,Fc1ccc(C(OCCN2CCN(CCCc3ccccc3)CC2)c2ccc(F)cc2)cc1,23.7 µM (active)
3,O=c1[nH]c2cc(Cl)ccc2n1C1CCNCC1,inactive
4,Cc1cc(C2CC2)nc(Nc2ccccc2)n1,inactive
5,CN1[C@@H]2CC[C@H]1CC(O)C2 (stereo not given in full),inactive
6,CC(C)C(Nc1ccc(C(F)(F)F)cc1Cl)C(=O)OC(C#N)c1cccc(Oc2ccccc2)c1 (stereo not given),inactive
7,CCCCC/C=C\C/C=C\C/C=C\C/C=C\CCCC(=O)NCC(=O)O,inactive
8,CCOC(=O)Cc1ccccc1,inactive
9,O=P(Cl)(Cl)Cl,inactive
10,O=[N+]([O-])c1cc(C(F)(F)F)c(Cl)c([N+](=O)[O-])c1Nc1ncc(C(F)(F)F)cc1Cl,24.3 µM (active)
11,N#Cc1ccc(N(CC(N)=O)CC(F)(F)F)cc1C(F)(F)F,inactive
12,[Cl][Hg][c]1ccccc1,6.11 µM (active)
13,Oc1cccc(Cl)c1Cl,inactive
14,CC(C)c1c(CN(C)C(C)Cc2ccccc2)n(C)n(-c2ccccc2)c1=O (stereo not given),inactive
15,N#Cc1c[nH]cc1-c1cccc2c1OC(F)(F)O2,24.3 µM (active)
16,Cc1c([N+](=O)[O-])c(C)c([N+](=O)[O-])c(C(C)(C)C)c1[N+](=O)[O-],inactive
17,CCNc1nc(NC(C)C(C)C)nc(SC)n1 (stereo not given),inactive
18,CNC(=O)CSP(=O)(OC)OC,inactive
19,Cc1cc2c3c(c1)C(c1ccccc1)=N[C@@H](NC(=O)c1ccncc1)C(=O)N3CC2,inactive
20,CCOC(=O)CCN(SN(C)C(=O)Oc1cccc2c1OC(C)(C)C2)C(C)C,inactive
